Hits are enriched below; roughly 18% of the tested compounds scored in any of these assays.
RORgamma inh = qHTS for inhibitors of ROR gamma transcriptional activity; Nuclear receptor ROR-gamma (Mus musculus), P51450; Drosophila S2 Gal4-RORgamma UAS-luciferase reporter, 20 h; Potency, µM (top dose mostly 53.6 µM), inactives show top-dose activity change, negative = inhibition, actives largely listed as inhibitors; actives 5.4% (n = 310,000); AID 2551, 2010; further: potency means the concentration at half of the fitted maximal effect; nearly all actives have a fitted effect of over 60% in size
Target sequence (P51450 whole entry, looked up, the tested form may be a part): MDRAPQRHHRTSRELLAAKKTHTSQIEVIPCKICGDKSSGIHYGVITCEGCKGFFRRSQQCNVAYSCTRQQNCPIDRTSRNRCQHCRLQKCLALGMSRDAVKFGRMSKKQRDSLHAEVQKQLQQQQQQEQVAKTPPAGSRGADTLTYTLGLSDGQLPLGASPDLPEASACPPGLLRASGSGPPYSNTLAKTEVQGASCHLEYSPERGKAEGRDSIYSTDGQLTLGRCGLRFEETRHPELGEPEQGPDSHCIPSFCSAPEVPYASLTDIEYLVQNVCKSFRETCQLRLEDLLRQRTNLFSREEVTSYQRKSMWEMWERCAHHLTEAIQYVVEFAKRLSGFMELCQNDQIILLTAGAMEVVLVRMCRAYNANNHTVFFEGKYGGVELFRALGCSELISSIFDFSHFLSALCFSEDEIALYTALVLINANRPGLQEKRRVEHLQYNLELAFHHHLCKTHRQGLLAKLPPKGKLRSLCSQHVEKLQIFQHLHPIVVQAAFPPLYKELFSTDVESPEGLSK
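A Gal4/UAS one-hybrid system in insect cells: metallothionein-promoter Gal4–ROR gamma fusion plus Photinus luciferase reporter. Copper sulfate 700 uM final, 20 hr ambient incubation, luminescent detection after 10 min with reagent.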
TDP1 cell noCPT = qHTS for Inhibitors of human tyrosyl-DNA phosphodiesterase 1 (TDP1): qHTS in cells in absence of CPT; DT40 Tdp1-/- hTDP1 cells, no CPT, ATP luminescence, 48 h; Potency, µM (titrated, usually from 46.2 µM), for inactives: at the top dose activity change, negative = growth inhibition, usual class: inhibitors; actives 15% (n = 420,000); further: potency means the concentration at half of the fitted maximal effect; nearly all actives have a fitted effect of over 55% in size
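A cellular qHTS used chicken DT40 cells lacking endogenous Tdp1 but carrying stably transfected human TDP1. Compounds were applied without camptothecin, and cell growth kinetics were judged by ATP-dependent luminescence after ≥48 hr.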
VP16 counter = VP16 counterscreen qHTS for inhibitors of ROR gamma transcriptional activity; actives 3.5% (n = 310,000); Potency, µM (series often up to 53.6 µM), inactives show at the top dose activity, negative = inhibition, hits mostly inhibitors; Drosophila S2 Gal4-VP16 UAS-luciferase, luminescence, 20 h;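 further: Gal4-VP16 expression switched on by copper sulfate through the metallothionein promoter; potency means the concentration at half of the fitted maximal effect; nearly all actives have a fitted effect of over 50% in size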
DT40 TDP1 CPT = qHTS for Inhibitors of human tyrosyl-DNA phosphodiesterase 1 (TDP1): qHTS in cells in presence of CPT; chicken DT40 Tdp1-/-;hTDP1 cells + 20 nM CPT, ATP luminescence, 48 h; Potency, µM (doses to about 46.2 µM), for inactives: at the highest dose activity change, negative = growth inhibition, hits mostly inhibitors; actives 12% (n = 420,000); further: potency means the concentration at half of the fitted maximal effect; nearly all actives have a fitted effect of over 55% in size
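Cell growth measured by CellTiter-Glo luminescence after a minimum 48 h, 37 C compound exposure with 20 nM CPT in Tdp1-knockout DT40 cells stably expressing hTDP1, seeded 400/well; qHTS titration format.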
LDHA block = qHTS assay for inhibitors of human lactate dehydrogenase. L-lactate dehydrogenase A chain (Homo sapiens), P00338. purified LDHA, NADH/diaphorase-resazurin fluorescence; active compounds read low. activity change, % (values are at about 110 or 230 µM). actives 0.15% (n = 480,000); in the data active means activity change below about -30%; inconclusive means mostly about -25% to -30%;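 further: plate controls were DMSO wells for no effect and wells without enzyme for full effect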
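Human LDH5 at 2 nM final in Tris HCl pH 7.4 with 0.06 mM NADH and 0.2 mM pyruvate, reacted 5 minutes at room temperature. Remaining NADH coupled via diaphorase/resazurin; resorufin fluorescence read at 0 and 20 minutes, normalized to enzyme-free and DMSO wells.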
IL1B secr inh = qHTS for Inhibitors of Inflammasome Signaling: IL-1-beta AlphaLISA Primary Screen; actives 4.7% (n = 360,000); THP-1 LPS/ATP IL-1B secretion, AlphaLISA, 16 h; active compounds read low; activity change, % at 57.5 µM; in the data active means activity change below about -50%; inconclusive means mostly about -30% to -49%
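Secreted IL-1B measured by AlphaLISA bead assay after 16 h compound exposure of THP-1 cells; compounds (final up to 57.5 uM) added 1 h before LPS (250 ng/mL) and ATP (1.25 mM) stimulation; lower signal means less secretion.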
Starred values were filed as active, the others as inactive; i = inactive; u = inconclusive; x = no result given; [ ] = another dose, or the depositor's remark. Unless noted, the call rests on the fitted dose curve; in most records, active means well fitted curve in the direction sought with a large enough effect; inconclusive means small, poorly fitted or top-dose-only effect, or another doubt; inactive means no such curve, though single readings can be large; an effect the other way counts as inactive or inconclusive. Unless noted, on the % scale 0 is the no-effect control and ±100 the full control effect.

SMILES	RORgamma inh	TDP1 cell noCPT	VP16 counter	DT40 TDP1 CPT	LDHA block	IL1B secr inh
CC(C)(C)NC(=O)c1cc(-c2ccc(Cl)cc2)nc2ccccc12	x	x	x	x	8	x
Cn1c(=O)c2c([nH]c(=S)n2Cc2ccc(Cl)cc2)n(C)c1=O	13µM*	-16%	u	-27%	-9	45
Cn1nnnc1Sc1ccc(S(=O)(=O)N2CCCCC2)cn1	x	x	x	x	14	x
CCN1CCN(c2ccc(S(=O)(=O)N(CC)CC)cc2NC(=O)CCC2CCCC2)CC1	x	x	x	x	2	x
Cc1ccc(-c2nnc(Nc3ccccc3)c3ccccc23)cc1S(=O)(=O)NCc1nc2ccccc2[nH]1	x	u	x	u	-1	x
Cc1cc(-c2nc3ncccc3o2)ccc1NC(=O)c1ccc([N+](=O)[O-])o1	x	2%	x	-4%	3	-1
COc1ccc(-c2csc(NC(=O)c3cc(C)oc3C)n2)cc1OC	9%	18µM*	10%	u	0	-84*
CC(NC(=O)c1cc(C2CC2)nc2ccccc12)c1ccccc1 (stereo unspecified)	x	x	x	x	-4	x
CCN(Cc1ccccc1)S(=O)(=O)c1cc(C(=O)NC(C)C2CC3CCC2C3)ccc1OC (stereo unspecified)	21%	15µM*	-10%	16µM*	-3	-2
NS(=O)(=O)c1cccc(NC(=O)CC23CC4CC(C2)CC(CC(=O)Nc2cccc(S(N)(=O)=O)c2)(C4)C3)c1	-18%	-6%	-5%	0%	-4	1
Cc1cc(NC(=O)N(Cc2ccc(C)o2)C2CC2)no1	x	x	x	x	2	x
CCOC(=O)c1ccc(N2CCN(c3cc(Cl)ccc3C)CC2)c(NC(=O)Nc2ccc(OCC)cc2)c1	x	13µM*	x	u	-4	x
CCn1nnc2cc(C(=O)Nc3cccc(Cl)c3)ccc21	x	-17%	x	6%	1	x
CCOc1cc(/C=C2/SC(=O)N(CC(=O)N3CCc4ccccc4C3)C2=O)ccc1OCC(=O)O	22%	-2%	-2%	10%	2	-8
C(=N\Nc1nc(-c2ccccn2)nc2ccccc12)/c1ccccc1	0.089µM*	x	0.5µM*	x	0	x
CC(C)(C)OC(=O)CNC(=O)c1[nH]cnc1C(=O)N[C@@H](CCCCNC(=O)OC(C)(C)C)C(=O)OC(C)(C)C	u	u	u	u	3	u
COc1ccc(CCNC(=O)c2ccc3c(c2)N(Cc2ccccc2F)C(=O)c2ccccc2S3=O)cc1OC (stereo unspecified)	x	26µM*	x	15µM*	-4	x
c1ccc2c(c1)Sc1ccccc1N2CCN1CCCC1	21%	u	-1%	u	x	x
Cc1cc(NC(=O)c2ccc([N+](=O)[O-])o2)cc(-c2nc3ccccc3o2)c1O	x	x	x	x	11	x
Cc1ccccc1NCc1ccc(O)c2ncccc12	11µM*	5.2µM*	11µM*	2.6µM*	16	45
Cn1c(N)c(C(C[N+](=O)[O-])c2ccccc2Cl)c(=O)n(C)c1=O (stereo unspecified)	x	4.6µM*	x	4.1µM*	-2	8
CCCCOc1ccccc1C(=O)Nc1ccc(OCC)c2ncccc12	x	x	x	x	9	x
Cc1noc(/C=C\c2ccc(S(=O)(=O)N3CCN(C4CCCCC4)CC3)cc2)c1NC(=O)C1CC1	x	x	x	x	0	x
COc1ccc(C)cc1Nc1nc(N)c2cc(OC)c(OC)cc2n1	u	23µM*	u	4.6µM*	0	-92*
CCC(=O)Nc1ccc(-c2nc3ccccc3c(=O)o2)cc1	-92%	0%	16µM*	3%	-12	7
SMILES	RORgamma inh	TDP1 cell noCPT	VP16 counter	DT40 TDP1 CPT	LDHA block	IL1B secr inh
NC(=O)NC(=O)COC(=O)c1cc(Cl)cc(Cl)c1	x	x	x	x	0	x
CCOC(=O)c1nc(NCc2ccccc2)c2ccccc2n1	u	u	-3%	u	-10	35
CCC(CC)C(=O)N1c2ccccc2C(C)(c2ccccc2)CC1(C)C (stereo unspecified)	x	23µM*	x	18µM*	2	x
Cc1ccc(CNC(=O)C2c3ccccc3C(=O)N(C)C2c2c[nH]c3ccccc23)o1 (stereo unspecified)	-20%	15µM*	1%	21µM*	2	-5
CCC1CN(C(=O)N2CCC(C(=O)NCCN(CC)CC)CC2)c2cc(C)ccc2O1 (stereo unspecified)	x	-20%	x	-13%	-4	x
C=CCSc1nnc2nc3c(nn12)c1cc(C)ccc1n3CC=C	15%	u	-3%	16µM*	1	-7
CCCSc1ncc(Cl)c(C(=O)N2CCN(c3ccc(OC)cc3)CC2)n1	x	u	x	u	1	x
C/C(=C\C(=O)NCc1ccccn1)CCc1ccccc1	x	x	x	x	9	x
C=CCNC(=S)NNC(=O)C(CCCC)CC(C)(C)O (stereo unspecified)	2.8µM*	7.3µM*	5.6µM*	8.2µM*	0	0
CC(=O)COc1ccc2c(C)c(-c3ccccc3)c(=O)oc2c1	-3%	26µM*	u	u	-9	-6
COc1ccc(C(=O)Nc2ccc3c(c2)nc(CN2CCCCCC2)n3C)cc1OC	x	x	x	x	9	x
O=C(c1ccc(Cl)c(S(=O)(=O)N2CCCC2)c1)N1CCN(c2ccccc2F)CC1	12%	16µM*	5%	u	5	-1
C=CCNc1nc(C(=O)OCC)nc2ccccc12	-1%	-20%	5%	-5%	-2	-10
CC(C)(C)C(=O)/C=c1/[nH]c(=O)/c(=C/c2ccccc2C(F)(F)F)s1	x	x	x	x	3	x
CCOc1ccc2c(c1)OC(c1ccc(OC)cc1)(C(F)(F)F)NC2=O (stereo unspecified)	58%	3.3µM*	-3%	3.3µM*	-2	-29
COc1ccc(Nc2c(-c3ccc(C)o3)nc3ccccn23)cc1	x	u	x	u	7	x
Cc1ccc2nc(Cl)c(C3CC(c4cccs4)=NN3C(=O)CCCC(=O)O)cc2c1 (stereo unspecified)	-7%	8.2µM*	-2%	-19%	-1	29
COc1ccc(CNC(=O)C2(C)Cc3c(-c4ccc(C(N)=O)cc4)ccnc3O2)cc1OC (stereo unspecified)	x	-11%	x	0%	-5	-4
C=CCN(CC(F)(F)F)C(=O)CCc1c[nH]c2ccccc12	x	x	x	x	2	x
CN(C)C(=O)CCc1nc(-c2ccc(C(C)(C)C)cc2)no1	-32%	21µM*	u	16µM*	-2	-15

From PubChem BioAssay
